Activity calls are given as the source filed them. Calls follow the shape of the full dose curve.
Assay: qHTS drug screen for cell cycle checkpoint inhibitors in PARPi-resistant BRCA-mutant ovarian cancer cell lines. (AID 1963452)
Details: PEO1/OlaR viability, CellTiter-Glo luminescence, 96 h, stronger effect = lower value
How it was run: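 PEO1, PEO4 and PEO1/OlaR ovarian cancer cells, 600 per well, exposed 96 h at 37C to a dilution series. Viability read by CellTiter-Glo luminescence, normalized to DMSO and empty wells; activity summarized as Z-AUC.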

[1] = measured here: PEO1 parental Z-AUC

Structure (SMILES)	Z-AUC	Z-AUC [1]	Z-AUC (measured here: PEO4 Z-AUC)
CC(C)C[C@H](CO)Nc1nc(S[C@@H](C)c2ccccc2)nc2nc(N)sc12	-0.387 (inactive)	-0.481	-0.0726
COc1cc2c(cc1OC(C)C)[C@H](c1ccc(Cl)cc1)N(c1ccc(N(C)CC3CCC(N4CCN(C)C(=O)C4)CC3)cc1)C(=O)C2 (stereo not given in full)	0.694 (inactive)	0.366	0.545
C[C@@H]1CN(CC(=O)N2CC(C)(C)c3ncc(Cc4ccc(F)cc4)cc32)[C@@H](CN2CCOC[C@H]2C)CN1	1.68 (inactive)	0.908	0.0229
COc1ccc(-n2c(SCCCN3C(=O)c4cccc5cccc(c45)C3=O)nnc2-c2ccncc2)cc1	0.836 (inactive)	0.296	0.916
COc1cc2ncnc(Nc3ccc(O)c(Br)c3)c2cc1OC	-0.393 (inactive)	0.024	-0.318
CCCOc1ccc(CCc2nc3cc(-c4c(C)noc4C)ccc3n2CCN2CCOCC2)cc1	-0.591 (inactive)	-0.719	-0.728
C[C@@H](Nc1ncnc2[nH]c(-c3ccc(O)cc3)cc12)c1ccccc1	0.00552 (inactive)	0.314	0.296
O=C(CCl)Nc1cccc(NC2=NS(=O)(=O)c3ccccc32)c1	-0.599 (inactive)	-0.67	-0.526
NC(=O)c1cnc(N[C@@H]2CCCC[C@@H]2N)nc1Nc1cccc(-n2nccn2)c1	0.565 (inactive)	-0.0999	0.242
NCCOc1cc(C(=O)Nc2cc(OCCN)c3ccccc3n2)nc(C(=O)Nc2cc(OCCN)c3ccccc3n2)c1	-0.0869 (inactive)	-0.747	-0.493
